Source: paper PMC7862700, “An all-to-all approach to the identification of sequence-specific readers for epigenetic DNA modifications on cytosine”

Legend:
Assay in all cases: DAPPL (digital affinity profiling via proximity ligation, sequencing); 10 mM Tris-HCl pH 7.5, 50 mM NaCl, 1 mM DTT, 4% glycerol, room temperature, 30 min; GST-TFs on glutathione beads, 16-mer random dsDNA library, 0.1% formaldehyde crosslink after washing; high values mean tight binding
[1] = molecular target: T1, FEV (Homo sapiens, UniProt Q99581 1-238); settings: protein: recombinant; tags: N-terminal GST; dsDNA, one strand shown
T1 sequence: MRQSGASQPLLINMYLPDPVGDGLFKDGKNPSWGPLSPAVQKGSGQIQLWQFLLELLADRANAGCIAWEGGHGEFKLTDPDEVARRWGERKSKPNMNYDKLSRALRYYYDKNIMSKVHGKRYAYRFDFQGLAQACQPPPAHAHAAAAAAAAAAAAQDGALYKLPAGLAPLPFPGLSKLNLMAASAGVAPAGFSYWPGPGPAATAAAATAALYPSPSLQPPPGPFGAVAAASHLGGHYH
Summary of the method: (§1)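 After expression in yeast as GST fusions, human transcription factors were bound to glutathione beads, DNA-barcoded and mixed with a tag-only sample. The pools were incubated with 200 nmole of a 16-mer random double-stranded DNA library in Tris/NaCl/DTT/glycerol buffer (30 min, room temperature), washed and crosslinked with 0.1% formaldehyde. Proximity ligation with BsaI/T4 ligase ran for 1 h at 37 °C, before PCR amplification and sequencing on an Illumina NextSeq500. Binding signal is a hexamer's read frequency for a factor divided by its frequency for the tag-only sample.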

[2] = molecular target: ETV5 (Homo sapiens, UniProt P41161 1-510); settings: protein: recombinant; tags: N-terminal GST; dsDNA, one strand shown
Summary of the method: as §1

[3] = molecular target: HSF1 (Homo sapiens, UniProt Q00613 1-529); settings: protein: recombinant; tags: N-terminal GST; chain copies: 3; dsDNA, one strand shown
Summary of the method: as §1

[4] = molecular target: T2, SPIC (Homo sapiens, UniProt Q8N5J4 1-248); settings: protein: recombinant; tags: N-terminal GST; dsDNA, one strand shown
T2 sequence: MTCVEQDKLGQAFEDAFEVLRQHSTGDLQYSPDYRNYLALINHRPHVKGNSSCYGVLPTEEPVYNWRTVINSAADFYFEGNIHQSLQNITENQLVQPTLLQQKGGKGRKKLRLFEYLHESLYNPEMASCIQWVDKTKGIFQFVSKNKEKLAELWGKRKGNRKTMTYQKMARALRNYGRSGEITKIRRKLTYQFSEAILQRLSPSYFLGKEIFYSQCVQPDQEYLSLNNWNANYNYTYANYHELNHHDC
Summary of the method: as §1

[5] = molecular target: ELF4 (Homo sapiens, UniProt Q99607 1-663); settings: protein: recombinant; tags: N-terminal GST; dsDNA, one strand shown
Summary of the method: as §1

[6] = molecular target: T3, ELK4 (Homo sapiens, UniProt P28324-2 1-405); settings: protein: recombinant; tags: N-terminal GST; dsDNA, one strand shown
T3 sequence: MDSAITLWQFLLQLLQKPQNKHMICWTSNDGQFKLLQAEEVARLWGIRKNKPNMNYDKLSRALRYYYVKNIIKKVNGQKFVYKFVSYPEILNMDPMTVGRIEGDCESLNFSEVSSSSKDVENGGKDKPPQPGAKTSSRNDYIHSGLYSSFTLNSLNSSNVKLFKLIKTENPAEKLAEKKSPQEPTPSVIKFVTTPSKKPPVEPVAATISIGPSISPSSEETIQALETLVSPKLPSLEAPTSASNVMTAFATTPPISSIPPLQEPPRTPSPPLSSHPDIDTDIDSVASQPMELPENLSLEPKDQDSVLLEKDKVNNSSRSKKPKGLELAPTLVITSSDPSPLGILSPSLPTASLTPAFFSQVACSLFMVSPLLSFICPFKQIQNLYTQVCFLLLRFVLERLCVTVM
Summary of the method: as §1

[7] = molecular target: T4, ETV2 (Homo sapiens, UniProt O00321 1-342); settings: protein: recombinant; tags: N-terminal GST; dsDNA, one strand shown
T4 sequence: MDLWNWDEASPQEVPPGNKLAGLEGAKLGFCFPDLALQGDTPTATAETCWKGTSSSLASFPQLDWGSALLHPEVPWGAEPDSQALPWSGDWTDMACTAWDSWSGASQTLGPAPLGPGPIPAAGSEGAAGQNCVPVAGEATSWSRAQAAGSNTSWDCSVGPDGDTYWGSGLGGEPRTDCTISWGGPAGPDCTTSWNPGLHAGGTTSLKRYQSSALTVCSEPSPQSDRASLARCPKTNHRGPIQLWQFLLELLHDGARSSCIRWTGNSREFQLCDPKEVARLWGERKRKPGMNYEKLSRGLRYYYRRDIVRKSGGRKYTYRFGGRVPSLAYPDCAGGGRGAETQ
Summary of the method: as §1

[8] = molecular target: T5, ELF3 (Homo sapiens, UniProt P78545 1-371); settings: protein: recombinant; tags: N-terminal GST; dsDNA, one strand shown
T5 sequence: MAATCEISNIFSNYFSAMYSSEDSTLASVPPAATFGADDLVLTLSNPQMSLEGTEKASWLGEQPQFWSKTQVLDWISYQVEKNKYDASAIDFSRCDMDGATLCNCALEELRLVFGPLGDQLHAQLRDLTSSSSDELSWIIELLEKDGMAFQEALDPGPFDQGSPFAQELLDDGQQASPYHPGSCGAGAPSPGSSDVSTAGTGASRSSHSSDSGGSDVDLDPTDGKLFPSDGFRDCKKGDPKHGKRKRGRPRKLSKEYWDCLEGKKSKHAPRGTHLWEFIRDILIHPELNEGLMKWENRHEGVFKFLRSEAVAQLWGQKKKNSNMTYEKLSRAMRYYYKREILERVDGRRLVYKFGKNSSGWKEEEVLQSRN
Summary of the method: as §1

[9] = molecular target: CRX (Homo sapiens, UniProt O43186 1-299); settings: protein: recombinant; tags: N-terminal GST; dsDNA, one strand shown
Summary of the method: as §1

[10] = molecular target: ETV1 (Homo sapiens, UniProt P50549 1-477); settings: protein: recombinant; tags: N-terminal GST; dsDNA, one strand shown
Summary of the method: as §1

Sequence of CRX (O43186 whole entry): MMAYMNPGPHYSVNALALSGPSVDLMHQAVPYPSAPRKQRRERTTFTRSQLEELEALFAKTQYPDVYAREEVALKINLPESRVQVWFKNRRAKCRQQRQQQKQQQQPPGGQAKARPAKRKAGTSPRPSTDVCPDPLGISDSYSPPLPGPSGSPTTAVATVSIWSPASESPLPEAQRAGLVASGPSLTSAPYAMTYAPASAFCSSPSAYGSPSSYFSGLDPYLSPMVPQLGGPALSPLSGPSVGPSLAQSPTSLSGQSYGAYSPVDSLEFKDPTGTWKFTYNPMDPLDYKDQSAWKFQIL
Sequence of ETV5 (P41161 whole entry): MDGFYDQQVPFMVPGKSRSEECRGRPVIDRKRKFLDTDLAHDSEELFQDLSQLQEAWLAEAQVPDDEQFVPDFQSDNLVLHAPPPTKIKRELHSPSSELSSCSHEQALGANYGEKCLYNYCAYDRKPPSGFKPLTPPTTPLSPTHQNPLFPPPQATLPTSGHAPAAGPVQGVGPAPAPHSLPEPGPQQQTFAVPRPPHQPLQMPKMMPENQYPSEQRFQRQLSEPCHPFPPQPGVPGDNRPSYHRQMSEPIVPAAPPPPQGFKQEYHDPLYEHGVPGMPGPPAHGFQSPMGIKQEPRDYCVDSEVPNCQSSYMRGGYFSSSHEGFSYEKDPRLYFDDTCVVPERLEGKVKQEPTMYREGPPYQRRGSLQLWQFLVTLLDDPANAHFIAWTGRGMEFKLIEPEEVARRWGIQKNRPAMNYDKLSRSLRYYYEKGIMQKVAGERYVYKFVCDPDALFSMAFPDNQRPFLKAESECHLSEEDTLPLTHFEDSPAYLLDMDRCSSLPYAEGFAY
Sequence of HSF1 (Q00613 whole entry): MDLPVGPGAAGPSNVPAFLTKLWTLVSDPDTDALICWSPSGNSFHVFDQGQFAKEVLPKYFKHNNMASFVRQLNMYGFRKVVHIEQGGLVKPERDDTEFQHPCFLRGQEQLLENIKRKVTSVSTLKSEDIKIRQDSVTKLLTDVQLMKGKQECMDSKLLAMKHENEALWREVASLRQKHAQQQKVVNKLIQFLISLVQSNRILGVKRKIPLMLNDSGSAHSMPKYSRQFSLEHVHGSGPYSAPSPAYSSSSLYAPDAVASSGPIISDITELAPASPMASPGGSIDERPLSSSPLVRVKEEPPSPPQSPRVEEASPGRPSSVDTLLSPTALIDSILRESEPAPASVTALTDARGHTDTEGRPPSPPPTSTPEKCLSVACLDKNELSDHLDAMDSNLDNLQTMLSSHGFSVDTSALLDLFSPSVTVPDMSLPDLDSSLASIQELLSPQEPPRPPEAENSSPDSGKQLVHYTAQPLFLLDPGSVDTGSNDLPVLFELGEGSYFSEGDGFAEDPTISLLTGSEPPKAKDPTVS
Sequence of ELF4 (Q99607 whole entry): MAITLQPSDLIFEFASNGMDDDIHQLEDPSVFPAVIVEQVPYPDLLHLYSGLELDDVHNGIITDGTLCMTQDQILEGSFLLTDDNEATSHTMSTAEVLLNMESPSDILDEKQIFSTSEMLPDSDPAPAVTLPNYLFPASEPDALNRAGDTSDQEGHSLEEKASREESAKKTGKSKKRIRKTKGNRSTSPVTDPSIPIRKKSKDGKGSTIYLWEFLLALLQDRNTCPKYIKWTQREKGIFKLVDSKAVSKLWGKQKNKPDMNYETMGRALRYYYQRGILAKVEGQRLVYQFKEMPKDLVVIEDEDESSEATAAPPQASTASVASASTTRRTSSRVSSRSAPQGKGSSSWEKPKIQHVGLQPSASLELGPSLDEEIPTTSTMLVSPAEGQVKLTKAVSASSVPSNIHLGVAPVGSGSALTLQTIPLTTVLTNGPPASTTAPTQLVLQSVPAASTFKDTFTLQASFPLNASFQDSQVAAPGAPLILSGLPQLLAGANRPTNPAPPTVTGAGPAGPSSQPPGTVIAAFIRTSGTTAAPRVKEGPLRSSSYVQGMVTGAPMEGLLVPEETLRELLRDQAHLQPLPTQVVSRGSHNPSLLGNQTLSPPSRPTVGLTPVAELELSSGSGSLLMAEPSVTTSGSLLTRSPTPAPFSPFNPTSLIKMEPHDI
Sequence of ETV1 (P50549 whole entry): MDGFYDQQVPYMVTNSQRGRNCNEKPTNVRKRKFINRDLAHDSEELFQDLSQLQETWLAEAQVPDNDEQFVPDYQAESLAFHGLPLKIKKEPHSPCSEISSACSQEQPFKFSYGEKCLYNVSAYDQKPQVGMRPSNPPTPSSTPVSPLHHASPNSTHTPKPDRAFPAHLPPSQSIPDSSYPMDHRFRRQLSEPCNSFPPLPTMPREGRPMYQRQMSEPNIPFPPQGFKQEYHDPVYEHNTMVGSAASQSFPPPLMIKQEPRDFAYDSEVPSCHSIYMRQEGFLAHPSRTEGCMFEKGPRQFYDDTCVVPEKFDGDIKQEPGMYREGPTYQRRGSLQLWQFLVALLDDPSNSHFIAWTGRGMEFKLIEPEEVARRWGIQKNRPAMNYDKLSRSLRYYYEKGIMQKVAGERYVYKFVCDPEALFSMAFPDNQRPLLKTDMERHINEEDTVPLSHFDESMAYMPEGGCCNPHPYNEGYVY

Sequence | binding signal [1] | binding signal [2] | binding signal [3] | binding signal [4] | binding signal [5] | binding signal [6] | binding signal [7] | binding signal [8] | binding signal [9] | binding signal [10]
AAATGA | 1.26 fold enrichment (6-mer frequency, TF over GST control) | 1.32 fold enrichment (6-mer frequency, TF over GST control) | 1.12 fold enrichment (6-mer frequency, TF over GST control) | 1.54 fold enrichment (6-mer frequency, TF over GST control) | 1.29 fold enrichment (6-mer frequency, TF over GST control) | 1.29 fold enrichment (6-mer frequency, TF over GST control) | 1.36 fold enrichment (6-mer frequency, TF over GST control) | 1.41 fold enrichment (6-mer frequency, TF over GST control) | 1.16 fold enrichment (6-mer frequency, TF over GST control) | 1.29 fold enrichment (6-mer frequency, TF over GST control)
CTCTAG | 1.25 fold enrichment (6-mer frequency, TF over GST control) | 1.3 fold enrichment (6-mer frequency, TF over GST control) | 2.39 fold enrichment (6-mer frequency, TF over GST control) | 1.37 fold enrichment (6-mer frequency, TF over GST control) | 1.32 fold enrichment (6-mer frequency, TF over GST control) | 1.31 fold enrichment (6-mer frequency, TF over GST control) | 1.12 fold enrichment (6-mer frequency, TF over GST control) | 1.1 fold enrichment (6-mer frequency, TF over GST control) | 1.46 fold enrichment (6-mer frequency, TF over GST control) | 1.16 fold enrichment (6-mer frequency, TF over GST control)
GTTTCG | 1.27 fold enrichment (6-mer frequency, TF over GST control) | 1.28 fold enrichment (6-mer frequency, TF over GST control) | 1.44 fold enrichment (6-mer frequency, TF over GST control) | 1.24 fold enrichment (6-mer frequency, TF over GST control) | 1.33 fold enrichment (6-mer frequency, TF over GST control) | 1.34 fold enrichment (6-mer frequency, TF over GST control) | 1.24 fold enrichment (6-mer frequency, TF over GST control) | 1.09 fold enrichment (6-mer frequency, TF over GST control) | 1.09 fold enrichment (6-mer frequency, TF over GST control) | 1.27 fold enrichment (6-mer frequency, TF over GST control)
TACCCG | 1.39 fold enrichment (6-mer frequency, TF over GST control) | 1.5 fold enrichment (6-mer frequency, TF over GST control) | 1.25 fold enrichment (6-mer frequency, TF over GST control) | 1.55 fold enrichment (6-mer frequency, TF over GST control) | 1.4 fold enrichment (6-mer frequency, TF over GST control) | 1.55 fold enrichment (6-mer frequency, TF over GST control) | 1.44 fold enrichment (6-mer frequency, TF over GST control) | 1.34 fold enrichment (6-mer frequency, TF over GST control) | 1.29 fold enrichment (6-mer frequency, TF over GST control) | 1.55 fold enrichment (6-mer frequency, TF over GST control)
ATTGCA | 1.15 fold enrichment (6-mer frequency, TF over GST control) | 1.17 fold enrichment (6-mer frequency, TF over GST control) | 1.06 fold enrichment (6-mer frequency, TF over GST control) | 1.1 fold enrichment (6-mer frequency, TF over GST control) | 1.19 fold enrichment (6-mer frequency, TF over GST control) | 1.28 fold enrichment (6-mer frequency, TF over GST control) | 1.31 fold enrichment (6-mer frequency, TF over GST control) | 1.13 fold enrichment (6-mer frequency, TF over GST control) | 1.11 fold enrichment (6-mer frequency, TF over GST control) | 1.17 fold enrichment (6-mer frequency, TF over GST control)
TATTCA | 1.28 fold enrichment (6-mer frequency, TF over GST control) | 1.33 fold enrichment (6-mer frequency, TF over GST control) | 1.32 fold enrichment (6-mer frequency, TF over GST control) | 1.47 fold enrichment (6-mer frequency, TF over GST control) | 1.29 fold enrichment (6-mer frequency, TF over GST control) | 1.33 fold enrichment (6-mer frequency, TF over GST control) | 1.35 fold enrichment (6-mer frequency, TF over GST control) | 1.31 fold enrichment (6-mer frequency, TF over GST control) | 1.42 fold enrichment (6-mer frequency, TF over GST control) | 1.28 fold enrichment (6-mer frequency, TF over GST control)
TCGATC | 1.09 fold enrichment (6-mer frequency, TF over GST control) | 1.19 fold enrichment (6-mer frequency, TF over GST control) | 1.54 fold enrichment (6-mer frequency, TF over GST control) | 1.1 fold enrichment (6-mer frequency, TF over GST control) | 1.14 fold enrichment (6-mer frequency, TF over GST control) | 1.15 fold enrichment (6-mer frequency, TF over GST control) | 1.06 fold enrichment (6-mer frequency, TF over GST control) | 1.17 fold enrichment (6-mer frequency, TF over GST control) | 1.23 fold enrichment (6-mer frequency, TF over GST control) | 1.16 fold enrichment (6-mer frequency, TF over GST control)
AATCTA | 1.15 fold enrichment (6-mer frequency, TF over GST control) | 1.12 fold enrichment (6-mer frequency, TF over GST control) | 1.87 fold enrichment (6-mer frequency, TF over GST control) | 1.1 fold enrichment (6-mer frequency, TF over GST control) | 1.14 fold enrichment (6-mer frequency, TF over GST control) | 1.07 fold enrichment (6-mer frequency, TF over GST control) | 1.09 fold enrichment (6-mer frequency, TF over GST control) | 1.04 fold enrichment (6-mer frequency, TF over GST control) | 1.92 fold enrichment (6-mer frequency, TF over GST control) | 1.21 fold enrichment (6-mer frequency, TF over GST control)
